# Assays:
# Assay in all cases: DAPPL (digital affinity profiling via proximity ligation, sequencing); 10 mM Tris-HCl pH 7.5, 50 mM NaCl, 1 mM DTT, 4% glycerol, room temperature, 30 min; GST-TFs on glutathione beads, 16-mer random dsDNA library, 0.1% formaldehyde crosslink after washing; high values mean tight binding
# FEV = molecular target: T1, FEV (Homo sapiens, UniProt Q99581 1-238); conditions: protein: recombinant; tags: N-terminal GST; dsDNA, one strand shown
# T1 sequence: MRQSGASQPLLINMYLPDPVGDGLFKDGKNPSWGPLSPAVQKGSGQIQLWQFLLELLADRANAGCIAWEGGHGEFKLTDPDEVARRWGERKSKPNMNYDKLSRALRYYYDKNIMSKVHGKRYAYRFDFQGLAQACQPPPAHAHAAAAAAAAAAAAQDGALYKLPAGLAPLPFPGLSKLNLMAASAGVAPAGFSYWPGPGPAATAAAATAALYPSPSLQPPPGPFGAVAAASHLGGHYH
# Summary of the method: (§1)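 Beads coated with glutathione captured GST-fused human transcription factors that had been expressed in yeast, and the factors were then given DNA barcodes and pooled with a tag-only sample. The pools were incubated with 200 nmole of a random double-stranded 16-mer DNA library in Tris/NaCl/DTT/glycerol buffer for 30 min at room temperature, washed, crosslinked with 0.1% formaldehyde and proximity-ligated with BsaI/T4 ligase at 37 °C for 1 h. PCR amplification and Illumina NextSeq500 sequencing came last. Binding signal is each hexamer's read frequency for a factor divided by its frequency for the tag-only sample.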
# ETV5 = ETV5 (Homo sapiens, UniProt P41161 1-510); conditions: protein: recombinant; tags: N-terminal GST; dsDNA, one strand shown
# Sequence of ETV5 (P41161 whole entry): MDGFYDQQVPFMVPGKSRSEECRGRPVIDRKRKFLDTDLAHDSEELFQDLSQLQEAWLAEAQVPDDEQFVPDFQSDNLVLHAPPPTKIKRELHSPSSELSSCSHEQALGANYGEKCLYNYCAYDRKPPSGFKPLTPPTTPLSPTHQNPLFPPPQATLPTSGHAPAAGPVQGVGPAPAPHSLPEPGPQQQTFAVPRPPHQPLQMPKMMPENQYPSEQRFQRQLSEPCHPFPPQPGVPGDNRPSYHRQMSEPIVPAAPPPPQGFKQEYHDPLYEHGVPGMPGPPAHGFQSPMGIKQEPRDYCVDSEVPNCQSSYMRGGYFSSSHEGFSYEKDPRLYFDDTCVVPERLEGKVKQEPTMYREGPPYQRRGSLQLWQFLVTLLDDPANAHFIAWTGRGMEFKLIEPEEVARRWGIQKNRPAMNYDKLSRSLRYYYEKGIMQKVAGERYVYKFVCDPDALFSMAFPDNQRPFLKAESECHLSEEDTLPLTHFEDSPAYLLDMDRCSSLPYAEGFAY
# Summary of the method: as §1
# HSF1 = HSF1 (Homo sapiens, UniProt Q00613 1-529); conditions: protein: recombinant; tags: N-terminal GST; chain copies: 3; dsDNA, one strand shown
# Sequence of HSF1 (Q00613 whole entry): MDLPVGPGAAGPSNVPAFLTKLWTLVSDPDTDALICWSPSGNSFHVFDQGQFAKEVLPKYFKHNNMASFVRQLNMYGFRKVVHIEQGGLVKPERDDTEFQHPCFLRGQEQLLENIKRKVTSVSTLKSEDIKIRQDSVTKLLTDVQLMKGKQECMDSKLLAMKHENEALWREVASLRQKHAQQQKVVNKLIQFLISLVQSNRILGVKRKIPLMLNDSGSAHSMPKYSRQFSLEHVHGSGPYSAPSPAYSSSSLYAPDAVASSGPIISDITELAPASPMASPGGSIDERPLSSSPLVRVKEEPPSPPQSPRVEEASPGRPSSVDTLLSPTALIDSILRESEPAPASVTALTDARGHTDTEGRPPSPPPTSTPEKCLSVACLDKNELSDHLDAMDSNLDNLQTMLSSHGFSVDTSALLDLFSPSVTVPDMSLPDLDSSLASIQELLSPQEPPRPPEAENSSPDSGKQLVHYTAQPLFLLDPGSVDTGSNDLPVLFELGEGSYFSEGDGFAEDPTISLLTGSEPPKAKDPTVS
# Summary of the method: as §1
# SPIC = molecular target: T2, SPIC (Homo sapiens, UniProt Q8N5J4 1-248); conditions: protein: recombinant; tags: N-terminal GST; dsDNA, one strand shown
# T2 sequence: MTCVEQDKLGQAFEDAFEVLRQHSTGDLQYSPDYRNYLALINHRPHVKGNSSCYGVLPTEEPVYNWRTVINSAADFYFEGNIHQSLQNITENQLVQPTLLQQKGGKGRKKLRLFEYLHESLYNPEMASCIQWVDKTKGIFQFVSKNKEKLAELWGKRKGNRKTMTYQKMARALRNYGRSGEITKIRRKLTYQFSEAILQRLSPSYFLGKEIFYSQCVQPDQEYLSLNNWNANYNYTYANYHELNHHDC
# Summary of the method: as §1
# ELF4 = ELF4 (Homo sapiens, UniProt Q99607 1-663); conditions: protein: recombinant; tags: N-terminal GST; dsDNA, one strand shown
# Sequence of ELF4 (Q99607 whole entry): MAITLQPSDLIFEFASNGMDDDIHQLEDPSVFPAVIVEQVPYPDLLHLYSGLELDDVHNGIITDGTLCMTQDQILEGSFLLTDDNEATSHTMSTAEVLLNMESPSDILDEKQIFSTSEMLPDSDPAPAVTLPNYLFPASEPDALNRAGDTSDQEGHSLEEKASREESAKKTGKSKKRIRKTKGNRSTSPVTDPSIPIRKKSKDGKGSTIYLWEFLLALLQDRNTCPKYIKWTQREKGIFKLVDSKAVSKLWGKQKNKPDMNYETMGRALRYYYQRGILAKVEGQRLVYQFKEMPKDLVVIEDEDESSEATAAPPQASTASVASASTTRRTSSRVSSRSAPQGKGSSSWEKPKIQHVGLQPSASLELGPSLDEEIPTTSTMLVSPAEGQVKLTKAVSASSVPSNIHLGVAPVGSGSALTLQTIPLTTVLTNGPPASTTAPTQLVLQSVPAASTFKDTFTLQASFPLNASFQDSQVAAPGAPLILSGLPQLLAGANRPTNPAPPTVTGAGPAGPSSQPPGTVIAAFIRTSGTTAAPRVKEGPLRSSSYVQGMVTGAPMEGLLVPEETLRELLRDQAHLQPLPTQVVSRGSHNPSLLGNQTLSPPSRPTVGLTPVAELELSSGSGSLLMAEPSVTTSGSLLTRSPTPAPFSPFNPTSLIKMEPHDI
# Summary of the method: as §1
# ELK4 = molecular target: T3, ELK4 (Homo sapiens, UniProt P28324-2 1-405); conditions: protein: recombinant; tags: N-terminal GST; dsDNA, one strand shown
# T3 sequence: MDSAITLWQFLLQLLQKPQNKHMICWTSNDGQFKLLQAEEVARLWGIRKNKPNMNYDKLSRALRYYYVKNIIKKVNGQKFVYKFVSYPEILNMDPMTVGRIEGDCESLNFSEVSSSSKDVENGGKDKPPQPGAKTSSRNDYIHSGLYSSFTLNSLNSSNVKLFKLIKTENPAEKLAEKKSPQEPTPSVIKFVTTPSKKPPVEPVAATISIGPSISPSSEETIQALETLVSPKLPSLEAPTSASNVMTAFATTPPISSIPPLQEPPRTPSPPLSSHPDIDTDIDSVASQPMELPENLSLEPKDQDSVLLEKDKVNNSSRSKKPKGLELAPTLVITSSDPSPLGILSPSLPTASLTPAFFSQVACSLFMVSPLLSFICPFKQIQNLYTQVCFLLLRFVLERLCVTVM
# Summary of the method: as §1
# ETV2 = molecular target: T4, ETV2 (Homo sapiens, UniProt O00321 1-342); conditions: protein: recombinant; tags: N-terminal GST; dsDNA, one strand shown
# T4 sequence: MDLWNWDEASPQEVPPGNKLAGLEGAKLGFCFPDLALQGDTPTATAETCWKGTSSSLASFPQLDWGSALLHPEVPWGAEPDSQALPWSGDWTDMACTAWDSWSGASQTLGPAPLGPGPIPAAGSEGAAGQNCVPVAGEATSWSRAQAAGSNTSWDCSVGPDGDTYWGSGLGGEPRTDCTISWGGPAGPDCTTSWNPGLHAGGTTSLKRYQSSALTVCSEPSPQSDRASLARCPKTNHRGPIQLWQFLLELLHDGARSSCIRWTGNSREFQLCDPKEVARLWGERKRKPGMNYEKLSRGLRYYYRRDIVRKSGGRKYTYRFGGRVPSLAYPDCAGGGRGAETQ
# Summary of the method: as §1
# ELF3 = molecular target: T5, ELF3 (Homo sapiens, UniProt P78545 1-371); conditions: protein: recombinant; tags: N-terminal GST; dsDNA, one strand shown
# T5 sequence: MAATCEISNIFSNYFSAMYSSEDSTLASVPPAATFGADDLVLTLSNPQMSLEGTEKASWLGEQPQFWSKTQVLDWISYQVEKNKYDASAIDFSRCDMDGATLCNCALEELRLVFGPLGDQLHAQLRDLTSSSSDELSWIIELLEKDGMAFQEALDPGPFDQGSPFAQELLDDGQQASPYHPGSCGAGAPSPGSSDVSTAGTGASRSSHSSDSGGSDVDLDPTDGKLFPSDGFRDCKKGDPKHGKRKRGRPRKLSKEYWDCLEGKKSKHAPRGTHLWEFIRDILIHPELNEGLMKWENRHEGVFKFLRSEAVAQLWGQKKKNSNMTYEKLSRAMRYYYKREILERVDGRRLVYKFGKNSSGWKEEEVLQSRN
# Summary of the method: as §1
# CRX = CRX (Homo sapiens, UniProt O43186 1-299); conditions: protein: recombinant; tags: N-terminal GST; dsDNA, one strand shown
# Sequence of CRX (O43186 whole entry): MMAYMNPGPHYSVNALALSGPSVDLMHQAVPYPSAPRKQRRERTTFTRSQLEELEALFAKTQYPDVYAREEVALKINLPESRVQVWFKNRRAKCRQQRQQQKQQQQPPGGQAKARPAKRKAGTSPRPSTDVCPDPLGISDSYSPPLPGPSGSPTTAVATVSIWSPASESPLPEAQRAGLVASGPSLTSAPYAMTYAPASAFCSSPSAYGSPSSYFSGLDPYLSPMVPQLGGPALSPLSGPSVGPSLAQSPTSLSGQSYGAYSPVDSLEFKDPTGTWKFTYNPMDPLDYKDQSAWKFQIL
# Summary of the method: as §1
# ETV1 = ETV1 (Homo sapiens, UniProt P50549 1-477); conditions: protein: recombinant; tags: N-terminal GST; dsDNA, one strand shown
# Sequence of ETV1 (P50549 whole entry): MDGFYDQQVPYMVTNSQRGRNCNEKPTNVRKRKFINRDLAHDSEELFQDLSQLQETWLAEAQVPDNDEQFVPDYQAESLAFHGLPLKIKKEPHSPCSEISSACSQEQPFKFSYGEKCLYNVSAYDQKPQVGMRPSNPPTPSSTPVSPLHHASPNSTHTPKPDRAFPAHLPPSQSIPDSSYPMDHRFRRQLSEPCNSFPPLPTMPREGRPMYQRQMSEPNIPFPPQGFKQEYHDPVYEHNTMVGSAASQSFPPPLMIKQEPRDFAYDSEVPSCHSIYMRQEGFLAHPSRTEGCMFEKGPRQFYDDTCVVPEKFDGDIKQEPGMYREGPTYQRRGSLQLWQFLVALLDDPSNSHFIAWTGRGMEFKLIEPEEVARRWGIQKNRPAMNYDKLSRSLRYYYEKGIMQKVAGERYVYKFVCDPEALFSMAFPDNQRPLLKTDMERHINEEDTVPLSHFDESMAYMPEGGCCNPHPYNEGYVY
# Summary of the method: as §1
# ERF = molecular target: T6, ERF (Homo sapiens, UniProt P50548 1-548); conditions: protein: recombinant; tags: N-terminal GST; dsDNA, one strand shown
# T6 sequence: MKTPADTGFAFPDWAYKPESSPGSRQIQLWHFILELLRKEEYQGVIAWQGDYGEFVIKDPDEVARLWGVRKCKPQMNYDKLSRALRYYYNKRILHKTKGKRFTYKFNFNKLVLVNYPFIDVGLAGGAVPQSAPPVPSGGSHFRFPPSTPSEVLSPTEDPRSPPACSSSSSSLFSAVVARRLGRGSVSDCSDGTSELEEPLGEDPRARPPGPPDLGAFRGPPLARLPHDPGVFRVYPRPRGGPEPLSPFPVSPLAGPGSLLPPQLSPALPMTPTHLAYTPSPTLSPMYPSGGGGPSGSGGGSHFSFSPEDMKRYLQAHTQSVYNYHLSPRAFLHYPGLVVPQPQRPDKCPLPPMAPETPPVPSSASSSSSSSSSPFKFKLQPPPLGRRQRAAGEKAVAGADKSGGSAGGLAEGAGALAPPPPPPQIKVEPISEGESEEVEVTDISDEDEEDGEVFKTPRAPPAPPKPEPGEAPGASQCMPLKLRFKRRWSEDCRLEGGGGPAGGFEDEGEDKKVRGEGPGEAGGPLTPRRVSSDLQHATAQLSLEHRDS
# Summary of the method: as §1
# ETV3L = molecular target: T7, ETV3L (Homo sapiens, UniProt Q6ZN32 1-361); conditions: protein: recombinant; tags: N-terminal GST; dsDNA, one strand shown
# T7 sequence: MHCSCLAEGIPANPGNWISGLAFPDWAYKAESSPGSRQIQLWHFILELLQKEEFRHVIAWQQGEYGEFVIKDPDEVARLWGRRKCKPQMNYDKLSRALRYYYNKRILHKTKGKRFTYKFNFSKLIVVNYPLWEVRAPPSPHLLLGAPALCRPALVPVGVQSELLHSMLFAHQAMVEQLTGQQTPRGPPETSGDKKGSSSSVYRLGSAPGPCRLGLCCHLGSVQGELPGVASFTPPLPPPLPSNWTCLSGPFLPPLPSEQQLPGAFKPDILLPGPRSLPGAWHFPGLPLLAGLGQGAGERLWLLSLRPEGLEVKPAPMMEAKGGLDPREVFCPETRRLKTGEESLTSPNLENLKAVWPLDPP
# Summary of the method: as §1
# ETS2 = molecular target: T8, ETS2 (Homo sapiens, UniProt P15036 1-469); conditions: protein: recombinant; tags: N-terminal GST; dsDNA, one strand shown
# T8 sequence: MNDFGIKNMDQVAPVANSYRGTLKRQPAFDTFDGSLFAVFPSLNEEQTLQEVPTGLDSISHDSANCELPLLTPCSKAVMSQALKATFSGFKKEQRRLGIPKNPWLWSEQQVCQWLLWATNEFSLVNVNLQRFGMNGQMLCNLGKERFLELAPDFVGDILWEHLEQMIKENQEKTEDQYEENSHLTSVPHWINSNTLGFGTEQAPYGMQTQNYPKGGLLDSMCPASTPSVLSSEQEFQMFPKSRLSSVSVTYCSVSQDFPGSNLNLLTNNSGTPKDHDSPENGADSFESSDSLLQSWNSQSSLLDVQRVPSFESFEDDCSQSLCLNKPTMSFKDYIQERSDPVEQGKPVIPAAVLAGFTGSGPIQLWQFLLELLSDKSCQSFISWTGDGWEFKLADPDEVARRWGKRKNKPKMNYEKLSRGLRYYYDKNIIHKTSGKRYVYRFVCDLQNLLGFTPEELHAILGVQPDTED
# Summary of the method: as §1
# SPDEF = molecular target: T9, SPDEF (Homo sapiens, UniProt O95238 1-335); conditions: protein: recombinant; tags: N-terminal GST; dsDNA, one strand shown
# T9 sequence: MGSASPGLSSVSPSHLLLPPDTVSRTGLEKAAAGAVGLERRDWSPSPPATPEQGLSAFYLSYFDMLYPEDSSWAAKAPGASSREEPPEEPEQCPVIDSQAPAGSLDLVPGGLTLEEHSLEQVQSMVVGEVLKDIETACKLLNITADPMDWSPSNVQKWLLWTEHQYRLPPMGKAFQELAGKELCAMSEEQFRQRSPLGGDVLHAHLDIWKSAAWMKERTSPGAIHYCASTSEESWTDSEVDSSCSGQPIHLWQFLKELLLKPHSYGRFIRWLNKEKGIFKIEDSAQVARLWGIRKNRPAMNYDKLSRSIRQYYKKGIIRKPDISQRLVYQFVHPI
# Summary of the method: as §1
# ETV7 = molecular target: T10, ETV7 (Homo sapiens, UniProt Q9Y603 1-341); conditions: protein: recombinant; tags: N-terminal GST; dsDNA, one strand shown
# T10 sequence: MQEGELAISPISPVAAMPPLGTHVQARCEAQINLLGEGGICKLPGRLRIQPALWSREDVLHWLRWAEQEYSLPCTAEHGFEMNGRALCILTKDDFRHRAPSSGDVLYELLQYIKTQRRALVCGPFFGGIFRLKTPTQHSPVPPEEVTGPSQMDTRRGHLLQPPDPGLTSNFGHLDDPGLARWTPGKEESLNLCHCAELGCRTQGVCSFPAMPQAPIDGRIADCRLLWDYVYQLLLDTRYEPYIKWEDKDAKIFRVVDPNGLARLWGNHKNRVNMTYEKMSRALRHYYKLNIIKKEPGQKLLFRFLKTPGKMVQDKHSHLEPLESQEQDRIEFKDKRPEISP
# Summary of the method: as §1
# ELF5 = molecular target: T11, ELF5 (Homo sapiens, UniProt Q9UKW6-2 1-255); conditions: protein: recombinant; tags: N-terminal GST; dsDNA, one strand shown
# T11 sequence: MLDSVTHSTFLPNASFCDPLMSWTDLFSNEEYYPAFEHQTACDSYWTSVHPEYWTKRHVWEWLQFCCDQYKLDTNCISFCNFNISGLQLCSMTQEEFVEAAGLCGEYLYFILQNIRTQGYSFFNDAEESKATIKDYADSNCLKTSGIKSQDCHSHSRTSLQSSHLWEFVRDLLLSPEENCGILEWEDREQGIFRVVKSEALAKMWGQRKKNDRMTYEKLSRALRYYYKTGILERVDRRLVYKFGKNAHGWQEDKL
# Summary of the method: as §1
# ETV3 = molecular target: T12, ETV3 (Homo sapiens, UniProt P41162-2 1-143); conditions: protein: recombinant; tags: N-terminal GST; dsDNA, one strand shown
# T12 sequence: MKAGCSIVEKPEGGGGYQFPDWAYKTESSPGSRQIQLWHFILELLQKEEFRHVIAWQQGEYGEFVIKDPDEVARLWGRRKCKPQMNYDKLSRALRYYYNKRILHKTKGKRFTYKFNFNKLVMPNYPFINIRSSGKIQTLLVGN
# Summary of the method: as §1
# ETV6 = ETV6 (Homo sapiens, UniProt P41212 1-452); conditions: protein: recombinant; tags: N-terminal GST; dsDNA, one strand shown
# Sequence of ETV6 (P41212 whole entry): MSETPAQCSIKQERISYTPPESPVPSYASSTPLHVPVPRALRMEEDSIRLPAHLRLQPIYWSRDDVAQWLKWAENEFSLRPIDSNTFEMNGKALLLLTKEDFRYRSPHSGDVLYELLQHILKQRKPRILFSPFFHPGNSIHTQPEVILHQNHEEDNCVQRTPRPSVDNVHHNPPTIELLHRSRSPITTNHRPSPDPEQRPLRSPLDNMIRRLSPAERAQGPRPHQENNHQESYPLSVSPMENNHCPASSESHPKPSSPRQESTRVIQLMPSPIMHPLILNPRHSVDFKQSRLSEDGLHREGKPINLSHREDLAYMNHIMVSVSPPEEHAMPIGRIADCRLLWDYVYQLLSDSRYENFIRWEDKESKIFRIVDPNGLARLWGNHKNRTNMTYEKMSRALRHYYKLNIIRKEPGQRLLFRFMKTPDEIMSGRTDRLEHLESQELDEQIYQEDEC
# Summary of the method: as §1
sequence,measurement,setting,value
CTTATG,binding signal,FEV,"1.35 fold enrichment (6-mer frequency, TF over GST control)"
same,binding signal,ETV5,"1.5 fold enrichment (6-mer frequency, TF over GST control)"
same,binding signal,HSF1,"1.64 fold enrichment (6-mer frequency, TF over GST control)"
same,binding signal,SPIC,"1.33 fold enrichment (6-mer frequency, TF over GST control)"
same,binding signal,ELF4,"1.49 fold enrichment (6-mer frequency, TF over GST control)"
same,binding signal,ELK4,"1.55 fold enrichment (6-mer frequency, TF over GST control)"
same,binding signal,ETV2,"1.37 fold enrichment (6-mer frequency, TF over GST control)"
same,binding signal,ELF3,"1.45 fold enrichment (6-mer frequency, TF over GST control)"
same,binding signal,CRX,"2.2 fold enrichment (6-mer frequency, TF over GST control)"
same,binding signal,ETV1,"1.58 fold enrichment (6-mer frequency, TF over GST control)"
same,binding signal,ERF,"1.52 fold enrichment (6-mer frequency, TF over GST control)"
same,binding signal,ETV3L,"1.35 fold enrichment (6-mer frequency, TF over GST control)"
same,binding signal,ETS2,"1.43 fold enrichment (6-mer frequency, TF over GST control)"
same,binding signal,SPDEF,"1.53 fold enrichment (6-mer frequency, TF over GST control)"
same,binding signal,ETV7,"1.47 fold enrichment (6-mer frequency, TF over GST control)"
same,binding signal,ELF5,"1.42 fold enrichment (6-mer frequency, TF over GST control)"
same,binding signal,ETV3,"1.64 fold enrichment (6-mer frequency, TF over GST control)"
same,binding signal,ETV6,"1.4 fold enrichment (6-mer frequency, TF over GST control)"

# Source: PMC7862700, “An all-to-all approach to the identification of sequence-specific readers for epigenetic DNA modifications on cytosine”
